DT40 TDP1 CPT – qHTS for Inhibitors of human tyrosyl-DNA phosphodiesterase 1 (TDP1): qHTS in cells in presence of CPT; actives 12% (n = 420,000); chicken DT40 Tdp1-/-;hTDP1 cells + 20 nM CPT, ATP luminescence, 48 h; Potency, µM (titrated, usually from 46.2 µM), for the others: at the highest dose activity change, negative = growth inhibition, actives largely listed as inhibitors; AID 686979, 2013; note: potency is the fitted concentration of half-maximal effect; nearly all actives have a fitted effect of over 55% in size
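Chicken DT40 Tdp1-/- cells complemented with human TDP1, 400 cells/well, exposed to compounds plus 20 nM camptothecin for at least 48 h at 37 C; viability read as ATP content by CellTiter-Glo luminescence.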
TDP1 inh – qHTS Assay for Inhibitors of Tyrosyl-DNA Phosphodiesterase (TDP1); Tyrosyl-DNA phosphodiesterase 1 (Homo sapiens), Q9NUW8; recombinant TDP1, AlphaScreen DNA substrate cleavage; Potency, µM (doses to about 130 µM), without a hit: top-dose activity change, negative = inhibition, most hits filed as inhibitors; actives 0.28% (n = 350,000); AID 485290, 2010; note: potency is the fitted concentration of half-maximal effect; nearly all actives have a fitted effect of over 40% in size
Target sequence (Q9NUW8 whole entry, looked up): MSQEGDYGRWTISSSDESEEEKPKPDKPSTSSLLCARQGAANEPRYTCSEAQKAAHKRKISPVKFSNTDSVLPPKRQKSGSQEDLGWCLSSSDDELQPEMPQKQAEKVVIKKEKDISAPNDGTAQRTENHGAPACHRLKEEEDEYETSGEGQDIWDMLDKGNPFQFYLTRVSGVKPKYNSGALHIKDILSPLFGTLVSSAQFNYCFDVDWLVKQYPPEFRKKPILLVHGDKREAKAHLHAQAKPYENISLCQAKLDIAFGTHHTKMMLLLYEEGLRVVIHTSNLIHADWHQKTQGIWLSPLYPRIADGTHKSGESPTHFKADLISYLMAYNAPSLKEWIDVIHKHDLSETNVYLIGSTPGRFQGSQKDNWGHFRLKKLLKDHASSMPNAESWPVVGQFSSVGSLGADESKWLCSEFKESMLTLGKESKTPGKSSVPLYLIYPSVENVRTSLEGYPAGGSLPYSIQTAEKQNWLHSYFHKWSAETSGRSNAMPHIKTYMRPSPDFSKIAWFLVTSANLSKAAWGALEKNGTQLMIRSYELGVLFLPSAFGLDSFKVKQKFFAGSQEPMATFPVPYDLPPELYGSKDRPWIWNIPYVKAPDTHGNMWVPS
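Recombinant E. coli-expressed Tdp1 (1 nM) preincubated with compound 15 min at RT, then 5'-biotin/3'-phosphotyrosine-FITC DNA substrate (15 nM) added for 5 min. AlphaScreen beads (10 ug/ml) added, 10 min RT; tyrosine-FITC cleavage read as signal loss.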
ELG1 repair inh – qHTS screen for small molecules that inhibit ELG1-dependent DNA repair in human embryonic kidney (HEK293T) cells expressing luciferase-tagged ELG1 | HEK293T ELG1-luciferase reporter, luminescence, 16 h; DNA damage induced by 5-fluorouridine | AID 504467, 2011 | Potency, µM (series often up to 46.1 µM), for inactives: at the highest dose activity change, negative = inhibition, most hits filed as inhibitors | actives 2.3% (n = 330,000); note: potency is the fitted concentration of half-maximal effect; nearly all actives have a fitted effect of over 55% in size
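Reporter activity after DNA damage by 5-fluorouridine is monitored. Compound-treated cells incubate 16 hr at 37 °C, then ONE-Glo is added for 30 min before luminescence reading.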
Giardia kill – Small Molecules that selectively kill Giardia lamblia: qHTS | actives 0.15% (n = 340,000) | Giardia lamblia trophozoite viability | activity change, % at 7.66 µM, hits read low; in the data active = activity change below about -80%; inconclusive = between about -30% and that limit;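 note: parasites exposed to compound for two days anaerobically before the ATP read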
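Each well holds 100 Giardia trophozoites and compound. After two days (48 hrs) at 37 deg C in anaerobic conditions, ATP is quantified by luminescence.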
TDP1 cell noCPT – qHTS for Inhibitors of human tyrosyl-DNA phosphodiesterase 1 (TDP1): qHTS in cells in absence of CPT | DT40 Tdp1-/- hTDP1 cells, no CPT, ATP luminescence, 48 h | Potency, µM (doses to about 46.2 µM), inactives show at the highest dose activity change, negative = growth inhibition, most hits filed as inhibitors | actives 15% (n = 420,000); note: potency is the fitted concentration of half-maximal effect; nearly all actives have a fitted effect of over 55% in size
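Camptothecin absent (DMSO only). Human TDP1-complemented DT40 knockout cells, 400 cells/well, 37 °C for minimum 48 hr; ATP measured via CellTiter-Glo, 30 min dark incubation, luminescence.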
IL-1B inflam inh – qHTS for Inhibitors of Inflammasome Signaling: IL-1-beta AlphaLISA Primary Screen; THP-1 LPS/ATP IL-1B secretion, AlphaLISA, 16 h; hits give low values; activity change, % at 57.5 µM; actives 4.7% (n = 360,000); AID 743279, 2014; in the data active = activity change below about -50%; inconclusive = mostly about -30% to -49%
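THP-1 cells pretreated 1 hr with compounds (up to 57.5 uM final), then stimulated with LPS (250 ng/mL final) plus ATP (1.25 mM final); secreted IL-1B measured by AlphaLISA after 16 hr, decreased signal indicating inhibition.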
Numbers without * were called inactive; ? = inconclusive; . = no result shown; [ ] = dose if it differs, or a comment. Most compounds without a hit are left out; they make up all but 19% or so of the library. Unless noted, calls come from the whole dose curve; as a rule, active = well fitted curve in the direction sought with a large enough effect; inconclusive = small, poorly fitted or top-dose-only effect, or another doubt; inactive = no such curve, though single readings can be large; an effect the other way counts as inactive or inconclusive. % is set by controls: 0 for no effect and ±100 for the full control effect.

SMILES | DT40 TDP1 CPT | TDP1 inh | ELG1 repair inh | Giardia kill | TDP1 cell noCPT | IL-1B inflam inh
O=C(O)c1cn(-c2ccc(F)cc2)c(=O)c2ccccc12 | 41% | 3% | 0% | -21 | 1% | 21
COc1ccc2c(c1)OC[C@H]1[C@H]2N2C(=O)c3cc(OC)c(OC)cc3NC(=O)[C@@]2(C)[C@H]1c1ccccc1 | 29µM* | 1% | ? | 50 | 16µM* | 0
c1ccc(Nc2ncnc3ccc(-c4cccnc4)cc23)cc1 | ? | -4%[56.1 µM] | . | . | 18µM* | .
COc1cc(/C=N/N=C2/C(=O)Nc3ccccc32)cc(OC)c1O | -49% | -3% | ? | 21 | ? | ?
CCOc1ccc2cc(/C=C/C(=O)c3ccco3)c(Cl)nc2c1 | ? | 0% | ? | 3 | 21µM* | ?
CCOC(=O)CON1C(=O)C(=O)N(OCC(=O)OCC)C2CCCCC21 (stereo not drawn) | 2% | -3% | -4% | -11 | 12% | 0
CC1CC(CCC(=O)NC(=S)Nc2ccc(Cl)cn2)C(=O)O1 (stereo not drawn) | 1% | 4% | 12% | 0 | -8% | 56
CCN(C(=O)c1cccc(NC(=O)c2ccccc2)c1)C1CCCCC1 | 15µM* | 3%[56.1 µM] | -1% | -8 | ? | -29
C=CCn1c(N2CCOCC2)nc2c1c(=O)[nH]c(=O)n2C | 14% | 0% | 19% | 17 | -2% | 2
CCCN(CCC)C(=O)c1cc2c(=O)[nH]c3ccc(C)cc3c2s1 | ? | 2% | -18% | 8 | 16µM* | ?
COc1ccc(-c2noc(CC(=O)N(C)c3cc(Cl)c(OC)cc3OC)n2)cc1 | ? | 5% | . | . | ? | .
O=[N+]([O-])c1cccnc1S(=O)(=O)c1ccccc1 | 0.92µM* | . | -19% | -1 | 0.82µM* | -97*
CCc1cc(C(=O)Nc2ncccc2O)sc1C | ? | 1% | ? | -29 | -22% | 16
CC1CCCN(S(=O)(=O)c2ccc(C(=O)Nc3ccccc3-c3nc4ccccc4[nH]3)cc2)C1 (stereo not drawn) | 18µM* | -3% | ? | 19 | 10µM* | 20
CN(C)c1nc(NCc2ccccc2)nc(N/N=C/c2ccc(Br)cc2)n1 | -9% | -3% | -2% | -3 | -14% | 5
O=C(COC(=O)c1ccc(-c2ccccc2)cc1)Nc1ccccc1-c1ccccc1 | ? | 3% | 3% | 13 | 10µM* | 0
CC1CCCCC1NC(=O)COC(=O)c1c2c(nc3ccccc13)/C(=C\c1ccco1)CC2 (stereo not drawn) | 29µM* | . | . | 1 | 23µM* | ?
CCn1c(SCC(=O)Nc2nc(-c3ccccc3)cs2)nnc1-c1ccccc1 | ? | 4% | ? | 1 | ? | -63*
COc1cccc(NC(=O)C2CCCN(S(=O)(=O)c3cn(C(C)C)cn3)C2)c1 (stereo not drawn) | -15% | 4% | . | . | -27% | .
O=[N+]([O-])/C=C1\C=CC=CN1Cc1ccc(Cl)cc1 | ? | . | 1% | 4 | 26% | 11
CN(C)c1ncc2nc(-c3cccs3)c(=O)n(Cc3cccs3)c2n1 | -4% | . | . | . | 1% | .
N=C(N)SCc1nc2ccccc2c(=O)n1-c1ccccc1 | ? | -3% | ? | -16 | 18µM* | ?
CCCCCn1c(CN2CCN(c3cccc(Cl)c3)CC2)nc2c1c(=O)n(C)c(=O)n2C | 16µM* | 4% | ? | 11 | 21µM* | -18
Cc1ccc(C2CCN(C(=S)NC3CCCCC3)C2)cc1 (stereo not drawn) | ? | 8% | ? | -28 | 18µM* | 30

From PubChem
